Shown are actives, neighbours in structure and some others; about 1.2% of the full set was active somewhere.
mIDH1 inhibitor: blocks human mutant IDH1 R132H enzyme | O75874 | 390,000 tested, 0.093% active | AID 602179 | Potency, µM (series often up to 76.6 µM), actives largely listed as inhibitors | IDH1-R132H enzyme, NADPH consumption, diaphorase/resazurin fluorescence; further: nearly all actives have a fitted effect of over 65% in size
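IDH1-R132H (0.5 ug/mL) preincubated 30 min with compound, then NADPH (0.016 mM) and alpha-KG (2 mM) added; 80 min at RT, pH 7.5. Remaining NADPH coupled via diaphorase/resazurin to fluorescence (540/590 nm); concentration-response curves normalized to no-enzyme control.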
ASM inhibitor: blocks human secretory acid sphingomyelinase; placental ASM, HMU-PC fluorogenic substrate, 60 min; Potency, µM (series often up to 57.5 µM), most hits filed as inhibitors; P17405; 340,000 tested, 0.006% active
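Human placenta-derived ASM enzyme was preincubated with compound for 10 minutes at room temperature, then given fluorogenic substrate HMU-PC0 (9 uM final) for 60 minutes at 37 °C; a pH 10 stop preceded fluorescence reading at Ex 386/Em 447 nm.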
KCNH2 3.1 block: blocks the human KCNH2 3.1 channel isoform; U2OS KCNH2 3.1, thallium flux FluxOr; active compounds read low; activity change, % (tested at about 1.8 µM); 340,000 tested, 0.95% active; AID 720553;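 active means maximum activity change below -70%; inconclusive means maximum activity change from -70% to -50%; inactive means maximum activity change above -50%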;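 further: thallium influx rate constant from kinetic fluorescence after stimulation buffer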
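Normalized rate constant (relative to positive and negative DMSO controls) derived from a 2 min kinetic fluorescence read after stimulation; U2OS cells expressing the 3.1 isoform via virus at 1.77 x 10^8 /mL.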
Anesthetic bind: candidate novel general anesthetic via apoferritin binding; P02791; apoferritin/1-aminoanthracene competitive binding, fluorescence; Potency, µM (titrated, usually from 77.5 µM), actives largely listed as inhibitors; 350,000 tested, 0.074% active; AID 485281; further: nearly all actives have a fitted effect of over 20% in size
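Probe: 1-aminoanthracene (50% saturated, PBS). Protein: horse-spleen apoferritin, 10 uM. Incubation: 10 min, room temperature. Detection: 380 nm excitation, 535 nm emission. Analysis: normalized response, four-parameter Hill.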
hERG WT inh: inhibitors of human wildtype KCNH2 potassium channel; Q12809; U2OS, BacMam KCNH2, thallium flux FluxOr; active compounds read low; activity change, % at 1.84 µM; 340,000 tested, 0.37% active;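 active means maximum activity change below -70%; inconclusive means maximum activity change between -70% and -50%; inactive means maximum activity change above -50%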
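U2OS cells were transduced with wild-type KCNH2 virus (2.03 x 10^8 / mL) for 4 h at room temperature, then cultured overnight at 37 C. Thallium flux was read with FluxOr dye. Rate constants were normalized to DMSO controls.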
IDH1 autofl: counter-screen for mutant IDH1 inhibitors: fluorescence interference. shares compounds with mIDH1 inhibitor. Resorufin detection reagent fluorescence interference, cell-free. inhibition of signal, % at 51.2 µM. 750 tested, under 10 active
WT IDH1 inh: wild-type IDH1 (human) inhibition counterscreen; shares compounds with mIDH1 inhibitor; AID 623995; Potency, µM (highest dose often 115 µM), most hits filed as inhibitors; WT IDH1 enzyme, NADPH diaphorase/resazurin fluorescence; 750 tested, 9% active; further: nearly all actives have a fitted effect of over 55% in size
IDH1 R132H conf: mutant IDH1 (human) inhibition, confirmed. shares compounds with mIDH1 inhibitor. IDH1 R132H enzyme, NADPH diaphorase/resazurin fluorescence. Potency, µM (series often up to 76.6 µM), usual class: inhibitors. 750 tested, 83% active. AID 624002; further: nearly all actives have a fitted effect of over 50% in size
Large screens that a line does not name were inactive (follow-up assays come after a bar, where shown). Unless noted, the call rests on the fitted dose curve; in most records, active means well fitted curve in the direction sought with a large enough effect; inconclusive means small, poorly fitted or top-dose-only effect, or another doubt; inactive means no such curve, though single readings can be large; an effect the other way counts as inactive or inconclusive.

CCOC(=O)C1(Cc2cccc(F)c2)CCN(Cc2cn(CC)nc2C)CC1	none
CC(=O)Oc1cc(O)c2c(c1)OC(c1ccc(OC(C)=O)c(OC(C)=O)c1)C(OC(C)=O)C2=O (centres undefined)	mIDH1 inhibitor 52µM | IDH1 autofl inactive | WT IDH1 inh inactive | IDH1 R132H conf inconclusive
COc1ccc(C2C(C#N)=C(SCC(=O)Nc3ccc(C)cc3)NC3=C2C(=O)CC(C)(C)C3)cc1 (centres undefined)	mIDH1 inhibitor 13µM, Anesthetic bind inconclusive | IDH1 autofl inactive | WT IDH1 inh inactive | IDH1 R132H conf 7.1µM
CC1=C(C#N)c2nc(N)c(C#N)c(C)c2/C1=C\c1ccc(-c2ccccc2C(=O)O)o1	mIDH1 inhibitor inconclusive | IDH1 autofl inactive | WT IDH1 inh 25µM | IDH1 R132H conf 35µM
COc1cc(Br)cc(/C=N/N(CCO)C2=NS(=O)(=O)c3ccccc32)c1OC	mIDH1 inhibitor 13µM | IDH1 autofl inactive | WT IDH1 inh inactive | IDH1 R132H conf 25µM

From PubChem BioAssay
